# PubChem BioAssay (EPA / NIEHS)
# The source holds several records for some structures; these can differ, active in one and inactive in another. The source made the active and inactive calls. Rule for the calls: active = hit-call score of the fitted dose curve at least 0.9, where 1 is the maximum; inactive = score below 0.9.
# Assays:
# [1] = target: Transcription factor E2F1 (Homo sapiens) (UniProt Q01094); test: ATG_E2F_CIS: Attagene CIS-FACTORIAL HepG2 Assay for human E2F Transcription Factor 1 (AID 2282935); conditions: HepG2 Attagene cis-reporter, E2F reporter RNA transcripts; actives raise or lower the signal
# Chain of Transcription factor E2F1 (Homo sapiens) (Q01094 whole entry, looked up): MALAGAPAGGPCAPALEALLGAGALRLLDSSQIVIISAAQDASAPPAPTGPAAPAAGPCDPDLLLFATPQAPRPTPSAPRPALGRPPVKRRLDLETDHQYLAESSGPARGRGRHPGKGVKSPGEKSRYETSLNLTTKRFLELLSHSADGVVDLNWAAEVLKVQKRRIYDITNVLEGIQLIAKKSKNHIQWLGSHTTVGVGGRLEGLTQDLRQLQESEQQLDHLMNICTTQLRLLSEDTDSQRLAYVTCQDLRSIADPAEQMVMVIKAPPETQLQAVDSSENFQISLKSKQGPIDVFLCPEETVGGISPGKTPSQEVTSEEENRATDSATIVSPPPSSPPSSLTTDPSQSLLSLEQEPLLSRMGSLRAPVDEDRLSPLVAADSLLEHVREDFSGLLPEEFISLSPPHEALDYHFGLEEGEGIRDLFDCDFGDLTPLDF
# How it was run: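 Gain or loss of reporter transcript, fitted against DMSO, reflects E2F1-driven transcription. Transiently transfected HepG2 dosed 24 h before RNA isolation. Quantified by fluorescent RT-PCR products separated by capillary electrophoresis.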
# [2] = ATG_E_Box_CIS: Attagene CIS-FACTORIAL HepG2 Assay for human Enhancer Box (E-box) (AID 2282936); conditions: HepG2 E-box cis-reporter transcription, actives raise or lower the signal
# How it was run: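 E-box-driven reporter transcripts measured in transiently transfected HepG2 after 24 h exposure: RNA reverse-transcribed, PCR-amplified, fluorescently labelled, digested and resolved by capillary electrophoresis. Gain or loss relative to DMSO.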
# [3] = ATG_M_61_CIS: Attagene CIS-FACTORIAL HepG2 Assay for M61 Transcription Factor (Internal Marker) (AID 2282937); conditions: HepG2 Attagene CIS-FACTORIAL M61 internal marker reporter; actives raise or lower the signal
# How it was run: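 Transfect HepG2 with MRTUs; dose 24 h; isolate RNA; reverse-transcribe with DNase I treatment; PCR-amplify, FAM-label and cut with HpaI for 2 h at 37 C; resolve by CE. Bidirectional fitting against DMSO.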
# [4] = ATG_EGR_CIS: Attagene CIS-FACTORIAL HepG2 Assay for human Early Growth Response 1 (EGR1) (AID 2282938); conditions: HepG2 Attagene CIS-FACTORIAL EGR reporter mRNA; actives raise or lower the signal
# How it was run: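 After a 24 h treatment of transiently transfected HepG2 cells, total RNA was reverse-transcribed and reporter sequences PCR-amplified, labelled and run on capillary electrophoresis. Reporters sit under cis-regulatory promoters sensing endogenous factors.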
# [5] = ATG_M_19_CIS: Attagene CIS-FACTORIAL HepG2 Assay for M19 Transcription Factor (Internal Marker) (AID 2282939); conditions: HepG2 Attagene CIS-FACTORIAL M19 internal marker reporter; actives raise or lower the signal
# How it was run: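 Transfect HepG2 with MRTU reporter library → dose chemical, 24 h → isolate total RNA, reverse-transcribe with oligo(dT) → PCR, 6-FAM label, HpaI cut (2 h, 37 C) → capillary electrophoresis. Bidirectional fit vs DMSO.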
# [6] = ATG_ERE_CIS: Attagene CIS-FACTORIAL HepG2 Assay for Estrogen Response Element (ERE) (AID 2282940); conditions: HepG2 ERE cis-reporter, Attagene RNA transcript; actives raise or lower the signal
# How it was run: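 Transient MRTU transfection of human HepG2; cis-element promoters; 24 h dosing; total RNA → RT (oligo dT) → PCR → 6-FAM primer extension → HpaI digest → CE fluorescence. Bidirectional fit, DMSO baseline.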
# [7] = ATG_Ets_CIS: Attagene CIS-FACTORIAL HepG2 Assay for human Erythroblast Transformation Specific (ETS) (AID 2282941); conditions: HepG2 ETS cis-reporter transcription, actives raise or lower the signal
# How it was run: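 Cis-regulated reporter mRNA induction in HepG2 (transient transfection), 24 h exposure, RT-PCR plus capillary electrophoresis detection; DMSO serves as negative control and baseline.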
# [8] = target: Hepatocyte nuclear factor 3-beta (Homo sapiens) (UniProt Q9Y261); test: ATG_FoxA2_CIS: Attagene CIS-FACTORIAL HepG2 Assay for human Forkhead box A2 (FOXA2) (AID 2282942); conditions: HepG2 cis-reporter transcription factor activity, 24 h; actives raise or lower the signal
# Chain of Hepatocyte nuclear factor 3-beta (Homo sapiens) (Q9Y261 whole entry, looked up): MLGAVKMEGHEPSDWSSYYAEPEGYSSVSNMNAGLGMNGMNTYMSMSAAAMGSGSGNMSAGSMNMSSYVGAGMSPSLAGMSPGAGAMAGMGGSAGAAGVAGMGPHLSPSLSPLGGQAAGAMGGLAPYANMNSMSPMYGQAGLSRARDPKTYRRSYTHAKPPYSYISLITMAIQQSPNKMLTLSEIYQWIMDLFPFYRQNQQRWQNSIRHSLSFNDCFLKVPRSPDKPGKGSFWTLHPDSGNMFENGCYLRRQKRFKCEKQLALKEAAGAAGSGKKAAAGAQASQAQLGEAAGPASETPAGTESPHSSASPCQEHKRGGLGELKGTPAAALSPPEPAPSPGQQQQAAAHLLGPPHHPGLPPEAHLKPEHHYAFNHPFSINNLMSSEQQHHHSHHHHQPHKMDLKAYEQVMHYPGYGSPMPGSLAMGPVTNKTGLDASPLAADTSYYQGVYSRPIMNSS
# How it was run: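 24 h dosing of HepG2 bearing cis-reporter constructs; mRNA readout by RT-PCR/CE fluorescence; bidirectional fit, DMSO baseline.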
# [9] = ATG_FoxO_CIS: Attagene CIS-FACTORIAL HepG2 Assay for human Forkhead box O (FoxO) (AID 2282943); conditions: HepG2 Attagene cis-reporter, FoxO element, mRNA; actives raise or lower the signal
# How it was run: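 Endogenous transcription factor activity read from multiplexed cis-promoter reporter transcripts in transiently transfected HepG2, 24 h after dosing. Reporter RNA measured via RT-PCR plus capillary electrophoresis of FAM-labeled products; gain or loss relative to DMSO.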
# [10] = ATG_GATA_CIS: Attagene CIS-FACTORIAL HepG2 Assay for human GATA Binding Protein (AID 2282944); conditions: HepG2 GATA cis-element reporter, Attagene multiplex mRNA; actives raise or lower the signal
# How it was run: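 Transient MRTU transfection, HepG2, 24 h compound exposure. Total RNA → oligo(dT) RT → PCR → 6-FAM primer extension → HpaI cut → CE. Bidirectional fit vs DMSO.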
# [11] = ATG_GLI_CIS: Attagene CIS-FACTORIAL HepG2 Assay for human Zinc Finger Protein GLI1 (AID 2282945); conditions: HepG2, Attagene cis-factorial reporter mRNA, GLI element; actives raise or lower the signal
# How it was run: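 Bidirectional curve fits relative to DMSO, using reporter mRNA levels from RT-PCR plus capillary electrophoresis. Cells were HepG2 transiently carrying cis-regulated reporter constructs, harvested 24 h after dosing.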
# [12] = target: Bile acid receptor (Homo sapiens) (UniProt Q96RI1); test: ATG_IR1_CIS: Attagene CIS-FACTORIAL HepG2 Assay for human Nuclear Receptor Subfamily 1 Group H Member 4 (NR1H4), IR1 submotif (AID 2282946); conditions: IR1 reporter transcription, actives raise or lower the signal
# Chain of Bile acid receptor (Homo sapiens) (Q96RI1 whole entry, looked up): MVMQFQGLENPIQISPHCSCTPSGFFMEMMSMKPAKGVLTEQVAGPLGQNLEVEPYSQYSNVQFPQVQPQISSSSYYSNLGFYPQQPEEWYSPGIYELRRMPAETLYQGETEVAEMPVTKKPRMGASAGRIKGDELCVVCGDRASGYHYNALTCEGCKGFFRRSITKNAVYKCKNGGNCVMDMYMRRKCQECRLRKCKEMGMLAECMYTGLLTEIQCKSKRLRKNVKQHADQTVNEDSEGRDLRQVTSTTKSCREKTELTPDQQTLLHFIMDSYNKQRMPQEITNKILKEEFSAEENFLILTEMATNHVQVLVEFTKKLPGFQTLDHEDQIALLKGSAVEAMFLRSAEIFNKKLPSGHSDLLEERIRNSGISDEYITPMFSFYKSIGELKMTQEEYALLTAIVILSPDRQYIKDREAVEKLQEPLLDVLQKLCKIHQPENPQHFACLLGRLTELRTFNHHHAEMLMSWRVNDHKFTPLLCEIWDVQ
# How it was run: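 HepG2 cells transiently transfected with multiplexed cis-element reporter units read endogenous transcription factor activity. After 24 h compound exposure, reporter mRNA was quantified by RT-PCR, fluorescent labelling, HpaI digestion and capillary electrophoresis; bidirectional fitting versus DMSO baseline.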
# [13] = ATG_GRE_CIS: Attagene CIS-FACTORIAL HepG2 Assay for human Glucocorticoid Response Elements (GRE) (AID 2282947); conditions: HepG2 GRE cis-reporter, Attagene multiplex mRNA; actives raise or lower the signal
# How it was run: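 Reporter transcripts read by RT-PCR with capillary electrophoresis fluorescence after a 24 h chemical exposure of HepG2 cells transiently transfected with multiple cis-element reporter units. Gain or loss fitted against DMSO.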
# [14] = ATG_ISRE_CIS: Attagene CIS-FACTORIAL HepG2 Assay for human Interferon Regulatory Factor 1 (IRF1) binding to an Interferon-Stimulated Response Element (ISRE) (AID 2282948); conditions: HepG2 ISRE cis-reporter (Attagene), mRNA transcription readout; actives raise or lower the signal
# How it was run: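 Multiplexed mRNA reporter readout in human liver HepG2 cells: cis-element-driven reporters transfected, compound added for 24 h, transcripts amplified, fluorescently labelled and sized by capillary electrophoresis; curve fitting bidirectional against DMSO.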
# [15] = ATG_M_32_CIS: Attagene CIS-FACTORIAL HepG2 Assay for M32 Transcription Factor (Internal Marker) (AID 2282949); conditions: HepG2 Attagene cis-factorial M32 reporter, mRNA; actives raise or lower the signal;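 note: background control marker of the multiplexed CIS panel rather than a real target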
# How it was run: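 HepG2 transfectants (cis-regulated reporter transcription units) dosed 24 h. Reporter mRNA by RT-PCR plus CE, analysed as gain or loss relative to DMSO.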
# [16] = target: Hepatocyte nuclear factor 6 (Homo sapiens) (UniProt Q9UBC0); test: ATG_HNF6_CIS: Attagene CIS-FACTORIAL HepG2 Assay for human Hepatocyte Nuclear Factor 6 (HNF6) (AID 2282952); conditions: HepG2 Attagene cis-factorial HNF6 reporter transcription; actives raise or lower the signal
# Chain of Hepatocyte nuclear factor 6 (Homo sapiens) (Q9UBC0 whole entry, looked up, the tested form may be a part): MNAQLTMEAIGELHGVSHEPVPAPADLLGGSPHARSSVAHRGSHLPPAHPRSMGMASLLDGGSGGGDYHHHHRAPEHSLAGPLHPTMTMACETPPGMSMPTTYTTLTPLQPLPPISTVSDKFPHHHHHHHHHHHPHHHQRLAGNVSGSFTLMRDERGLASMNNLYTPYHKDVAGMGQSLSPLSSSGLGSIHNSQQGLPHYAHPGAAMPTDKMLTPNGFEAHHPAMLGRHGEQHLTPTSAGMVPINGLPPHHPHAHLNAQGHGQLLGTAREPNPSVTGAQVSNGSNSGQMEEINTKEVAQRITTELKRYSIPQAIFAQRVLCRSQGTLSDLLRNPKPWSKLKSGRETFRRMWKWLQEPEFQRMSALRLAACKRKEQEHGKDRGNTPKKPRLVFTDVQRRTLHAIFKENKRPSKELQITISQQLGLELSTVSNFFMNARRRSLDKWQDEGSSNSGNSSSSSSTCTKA
# How it was run: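 Using cis-element reporters in HepG2 liver cells, the assay tracks endogenous factor-driven transcription 24 h post-dosing. Signal comes from 6-FAM-labelled, HpaI-digested RT-PCR fragments, with gain or loss scored against DMSO.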
# [17] = target: Heat shock factor protein 1 (Homo sapiens) (UniProt Q00613); test: ATG_HSE_CIS: Attagene CIS-FACTORIAL HepG2 Assay for human Heat Shock Transcription Factor 1 (HSE) (AID 2282953); conditions: HepG2 HSE cis-reporter, Attagene RNA transcription; actives raise or lower the signal
# Chain of Heat shock factor protein 1 (Homo sapiens) (Q00613 whole entry, looked up): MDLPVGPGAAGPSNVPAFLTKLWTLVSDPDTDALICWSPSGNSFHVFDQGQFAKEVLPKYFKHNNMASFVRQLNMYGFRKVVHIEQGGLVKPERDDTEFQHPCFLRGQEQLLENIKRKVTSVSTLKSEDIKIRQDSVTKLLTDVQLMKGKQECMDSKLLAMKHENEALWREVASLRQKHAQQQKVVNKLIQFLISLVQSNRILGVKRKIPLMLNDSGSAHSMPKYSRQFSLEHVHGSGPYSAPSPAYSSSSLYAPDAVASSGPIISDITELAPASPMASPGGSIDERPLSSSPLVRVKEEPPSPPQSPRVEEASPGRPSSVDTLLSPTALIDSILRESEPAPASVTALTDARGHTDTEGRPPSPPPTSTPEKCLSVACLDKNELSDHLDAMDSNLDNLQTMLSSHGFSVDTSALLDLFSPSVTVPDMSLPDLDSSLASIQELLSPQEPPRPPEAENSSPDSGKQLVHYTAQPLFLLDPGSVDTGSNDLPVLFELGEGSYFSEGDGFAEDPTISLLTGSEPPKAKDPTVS
# How it was run: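 HepG2, transient MRTU transfection, cis-promoter reporters (endogenous TF activity). 24 h compound. RNA → oligo(dT) RT → PCR → 6-FAM primer extension → HpaI cut → CE. Bidirectional fit vs DMSO.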
# [18] = ATG_MRE_CIS: Attagene CIS-FACTORIAL HepG2 Assay for human Metal Responsive Element (MRE) (AID 2282954); conditions: HepG2 MRE cis-reporter transcription, Attagene multiplex; actives raise or lower the signal
# How it was run: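 Endogenous MRE-dependent transcription read as reporter mRNA in transiently transfected human HepG2 cells at 24 h. RNA reverse-transcribed, PCR-amplified, labelled and resolved by capillary electrophoresis; gain or loss relative to DMSO.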
# [19] = target: Hypoxia-inducible factor 1-alpha (Homo sapiens) (UniProt Q16665); test: ATG_HIF1a_CIS: Attagene CIS-FACTORIAL HepG2 Assay for human Hypoxia Inducible Factor 1 (HIF1A) (AID 2282951); conditions: HepG2 Attagene cis-factorial HIF1a reporter transcription; actives raise or lower the signal
# Chain of Hypoxia-inducible factor 1-alpha (Homo sapiens) (Q16665 whole entry, looked up): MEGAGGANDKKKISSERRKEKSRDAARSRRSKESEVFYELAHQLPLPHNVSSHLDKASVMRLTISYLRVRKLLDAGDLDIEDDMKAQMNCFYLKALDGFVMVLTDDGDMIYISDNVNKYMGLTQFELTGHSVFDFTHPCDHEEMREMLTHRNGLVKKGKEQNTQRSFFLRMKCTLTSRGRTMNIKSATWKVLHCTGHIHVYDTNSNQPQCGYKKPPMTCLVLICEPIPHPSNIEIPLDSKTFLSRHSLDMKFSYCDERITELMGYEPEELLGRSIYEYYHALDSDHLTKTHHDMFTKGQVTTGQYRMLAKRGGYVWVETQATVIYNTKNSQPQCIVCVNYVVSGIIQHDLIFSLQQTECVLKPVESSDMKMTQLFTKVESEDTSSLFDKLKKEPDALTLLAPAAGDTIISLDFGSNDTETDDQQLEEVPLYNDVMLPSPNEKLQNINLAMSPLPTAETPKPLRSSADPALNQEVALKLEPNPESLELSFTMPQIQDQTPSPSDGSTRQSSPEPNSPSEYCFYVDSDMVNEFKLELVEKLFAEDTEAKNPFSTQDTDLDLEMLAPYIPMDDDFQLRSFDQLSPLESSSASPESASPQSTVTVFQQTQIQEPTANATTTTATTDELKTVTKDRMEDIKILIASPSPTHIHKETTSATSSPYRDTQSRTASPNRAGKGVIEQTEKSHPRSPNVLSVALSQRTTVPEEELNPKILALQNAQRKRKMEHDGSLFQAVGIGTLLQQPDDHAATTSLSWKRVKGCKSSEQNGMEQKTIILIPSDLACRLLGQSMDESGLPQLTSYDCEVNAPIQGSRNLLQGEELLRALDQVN
# How it was run: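 After 24 h chemical exposure of reporter-transfected HepG2 cells, reporter cDNA was PCR-amplified, labelled by 6-FAM primer extension (2 min 95 C, 20 s 68 C, 10 min 72 C), HpaI-cut (2 h, 37 C) and analysed by CE.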
# [20] = ATG_M_06_CIS: Attagene CIS-FACTORIAL HepG2 Assay for M06 Transcription Factor (Internal Marker) (AID 2282950); conditions: HepG2 Attagene CIS-FACTORIAL M06 internal marker reporter; actives raise or lower the signal
# How it was run: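 Read-out is fluorescence of labelled reporter cDNA fragments resolved by capillary electrophoresis after RT-PCR. Cells: HepG2 carrying transfected cis-promoter reporter units, treated 24 h. Gain or loss of signal fitted relative to DMSO.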
compound,measurement,setting,value
FC1CC(F)(F)C(F)(F)C1(F)F (configuration not stated),outcome,[1],inactive
same,outcome,[2],inactive
same,outcome,[3],inactive
same,outcome,[4],inactive
same,outcome,[5],inactive
same,outcome,[6],inactive
same,outcome,[7],inactive
same,outcome,[8],inactive
same,outcome,[9],inactive
same,outcome,[10],inactive
same,outcome,[11],inactive
same,outcome,[12],inactive
same,outcome,[13],inactive
same,outcome,[14],inactive
same,outcome,[15],inactive
same,outcome,[16],inactive
same,outcome,[17],inactive
same,outcome,[18],inactive
O=C(O)C(F)(F)C(F)(F)C(F)(F)C(F)(F)C(F)(F)C(F)(F)C(F)(F)C(F)(F)C(F)(F)C(F)(F)C(F)(F)C(F)(F)C(F)(F)F,outcome,[1],inactive
same,outcome,[2],inactive
same,outcome,[3],inactive
same,outcome,[4],inactive
same,outcome,[5],inactive
same,outcome,[6],inactive
same,outcome,[7],inactive
same,outcome,[8],inactive
same,outcome,[9],inactive
same,outcome,[10],inactive
same,outcome,[11],inactive
same,outcome,[12],inactive
same,outcome,[13],inactive
same,outcome,[14],inactive
same,outcome,[15],inactive
same,outcome,[19],inactive
same,outcome,[16],inactive
same,outcome,[17],inactive
same,outcome,[18],inactive
OCC(F)(F)C(F)(F)C(F)(F)C(F)(F)C(F)(F)C(F)F,outcome,[1],inactive
same,outcome,[2],inactive
same,outcome,[3],inactive
same,outcome,[4],inactive
same,outcome,[5],inactive
same,AC50,[6],6.1 µM (active)
same,outcome,[7],inactive
same,outcome,[8],inactive
same,outcome,[9],inactive
same,outcome,[10],inactive
same,outcome,[11],inactive
same,outcome,[12],inactive
same,outcome,[13],inactive
same,outcome,[14],inactive
same,outcome,[15],inactive
same,outcome,[20],inactive
same,outcome,[19],inactive
same,outcome,[16],inactive
same,outcome,[17],inactive
same,outcome,[18],inactive
OCC(F)(F)C(F)(F)C(F)(F)C(F)(F)C(F)(F)C(F)(F)F,AC50,[1],234 µM (active)
same,AC50,[2],150 µM (active)
same,outcome,[3],inactive
same,AC50,[4],248 µM (active)
same,outcome,[5],inactive
same,outcome,[6],inactive
same,AC50,[7],236 µM (active)
same,outcome,[8],inactive
same,outcome,[9],inactive
same,outcome,[10],inactive
same,outcome,[11],inactive
same,outcome,[12],inactive
same,outcome,[13],inactive
same,outcome,[14],inactive
same,outcome,[15],inactive
same,outcome,[20],inactive
same,outcome,[16],inactive
same,outcome,[17],inactive
same,outcome,[18],inactive
C=C(C)C(=O)OCC(F)(F)C(F)(F)C(F)(F)F,outcome,[1],inactive
same,outcome,[2],inactive
same,outcome,[4],inactive
same,outcome,[5],inactive
same,AC50,[6],30.8 µM (active)
same,outcome,[6],inactive
same,outcome,[7],inactive
same,outcome,[8],inactive
same,outcome,[9],inactive
same,outcome,[10],inactive
same,outcome,[11],inactive
same,outcome,[12],inactive
same,outcome,[13],inactive
same,outcome,[14],inactive
same,outcome,[15],inactive
same,outcome,[20],inactive
same,outcome,[16],inactive
same,outcome,[18],inactive
CC(Cc1ccc(O)c(O)c1)C(C)Cc1ccc(O)c(O)c1 (configuration not stated),AC50,[1],33.4 µM (active)
same,outcome,[2],inactive
same,outcome,[3],inactive
same,AC50,[4],20.5 µM (active)
same,outcome,[5],inactive
same,AC50,[6],8.81 µM (active)
same,outcome,[7],inactive
same,outcome,[8],inactive
same,outcome,[9],inactive
same,outcome,[10],inactive
same,outcome,[11],inactive
same,outcome,[12],inactive
same,outcome,[13],inactive
same,outcome,[14],inactive
same,outcome,[15],inactive
same,outcome,[20],inactive
same,AC50,[19],8.95 µM (active)
same,outcome,[16],inactive
same,AC50,[17],57.7 µM (active)
same,AC50,[18],22.3 µM (active)
Cc1ccc(S(=O)(=O)NCl)cc1,outcome,[1],inactive
same,outcome,[2],inactive
same,outcome,[3],inactive
same,outcome,[4],inactive
same,outcome,[5],inactive
same,outcome,[6],inactive
same,outcome,[7],inactive
same,outcome,[8],inactive
same,outcome,[9],inactive
same,outcome,[10],inactive
same,outcome,[11],inactive
same,outcome,[13],inactive
same,outcome,[14],inactive
same,outcome,[15],inactive
same,outcome,[20],inactive
same,outcome,[16],inactive
same,outcome,[17],inactive
same,outcome,[18],inactive
